Assay outcomes (PubChem)
ERK AVP inh: vasopressin-driven ERK pathway inhibition; HEK293-V1b, vasopressin-stimulated pERK AlphaScreen; 72,000 compounds, 0.99% hits; AID 995; Potency, µM (series often up to 57.5 µM), most hits filed as inhibitors; also: nearly all actives have a fitted effect of over 55% in size
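Overnight-seeded V1b-HEK293 cells in 1% FBS got compound, then vasopressin (25 nM final, 5 min, 37C), then lysis buffer. AlphaScreen detection of phospho-ERK; activity normalized to basal and full-stimulation controls.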
Casp1 inh: allosteric or competitive inhibitors of human caspase-1 | Caspase-1 enzyme, Ac-WEHD-AFC fluorogenic rate | Potency, µM (doses to about 57.5 µM), hits mostly inhibitors | 75,000 compounds, 0.03% hits | AID 900
Target sequence (P29466 120-297 limits assumed): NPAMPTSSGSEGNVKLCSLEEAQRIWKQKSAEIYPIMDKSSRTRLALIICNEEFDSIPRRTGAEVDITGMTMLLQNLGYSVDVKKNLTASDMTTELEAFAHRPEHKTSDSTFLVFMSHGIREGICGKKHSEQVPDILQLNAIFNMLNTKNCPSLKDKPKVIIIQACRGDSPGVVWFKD
Target sequence (P29466 317-404 limits assumed): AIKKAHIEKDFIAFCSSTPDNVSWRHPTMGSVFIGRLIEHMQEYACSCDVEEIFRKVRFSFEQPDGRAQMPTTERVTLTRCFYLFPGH
Tau filament bind: tau filament binding. P10636. recombinant tau filaments, thioflavin S fluorescence, 15 h; filaments grown with octadecylsulfate alongside compound. Potency, µM (titrated, usually from 57.1 µM). 71,000 compounds, 2% hits. AID 596;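 also: actives lower thioflavin S fluorescence by blocking filaments or displacing dye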
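His-tagged recombinant human tau (exons 2, 3, 10; 1 uM final) fibrillized with 30 uM sodium octadecylsulfate, 15 h at 37 C, in pH 7.4 HEPES buffer with 10 uM thioflavine S and 5 mM DTT. Reduced ThS fluorescence (450/510 nm) marks activity.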
Caspase-7 inhib: allosteric or competitive inhibitors of human caspase-7 | AID 889 | 75,000 compounds, 0.02% hits | recombinant caspase-7, Ac-DEVD-AFC fluorescence rate | Potency, µM (highest dose often 57.5 µM), hits mostly inhibitors; active = well fitted inhibition curve with a large enough effect in the main read-out, with a control signal flat, not every such curve was filed as active; inconclusive = small, poorly fitted or top-dose-only effect, or a change in a side signal
Target sequence (P55210 24-198 limits assumed): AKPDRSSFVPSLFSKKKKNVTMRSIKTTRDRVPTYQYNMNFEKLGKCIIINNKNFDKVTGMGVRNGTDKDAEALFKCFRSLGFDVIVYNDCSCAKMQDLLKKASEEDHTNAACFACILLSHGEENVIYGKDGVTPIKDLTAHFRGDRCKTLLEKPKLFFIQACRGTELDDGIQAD
Target sequence (P55210 207-303 limits assumed): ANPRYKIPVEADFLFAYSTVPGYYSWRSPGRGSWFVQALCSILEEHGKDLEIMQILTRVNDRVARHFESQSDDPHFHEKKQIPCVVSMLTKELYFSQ
ALOX15 inhib: inhibitors of human 15-lipoxygenase (ALOX15) | P16050 | purified 15hLO-1, xylenol orange hydroperoxide absorbance | Potency, µM (titrated, usually from 57.1 µM), actives largely listed as inhibitors | 74,000 compounds, 1.4% hits | AID 887; also: nearly all actives have a fitted effect of over 55% in size
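Quantitative HTS in 25 mM Hepes pH 7.5 containing 0.01% Triton X-100: human 15hLO-1 at 40 nM, arachidonic acid at 50 uM, 6 min turnover. Product quantified via ferrous oxidation/xylenol orange, 573:405 nm absorbance ratio.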
Large screens that a line does not name were inactive. The list is not random: actives were taken first. Their share in the collection is about 3.9%. Unless noted, calls follow the shape of the dose curve; as a rule, active = well fitted curve in the direction sought with a large enough effect; inconclusive = small, poorly fitted or top-dose-only effect, or another doubt; inactive = no such curve, though single readings can be large; an effect the other way counts as inactive or inconclusive.

O=C1CCCC2=C1C(c1ccco1)Nc1ccc(C(=O)c3ccccc3)cc1N2 (configuration not stated)	ERK AVP inh inconclusive, Tau filament bind 6.31µM, ALOX15 inhib 2.51µM
Cc1ccccc1-c1cc(N(C)Cc2ccco2)ncn1	none
Cc1ccc(O)c(C(=O)CC(=O)c2cccc(F)c2)c1	Tau filament bind 2µM
Fc1ccc(-c2nnc3ccc(N4CCc5ccccc5C4)nn23)cc1	ALOX15 inhib 25µM
N#Cc1ccccc1-c1ccc2ncnc(NCCN3CCOCC3)c2c1	none
CSC1=C(C#N)C2(CCCC2)C(C#N)=C(N)N1	ERK AVP inh inconclusive, ALOX15 inhib inconclusive
COC(=O)c1ccc(CC(=O)c2c(C)cc(O)cc2O)o1	ALOX15 inhib 25µM
CCCCOCCCn1c(-c2ccco2)nc2nc3ccccc3nc21	Tau filament bind 2µM, Caspase-7 inhib inconclusive, ALOX15 inhib inconclusive (no result: Casp1 inh)
c1ccc2c(c1)[nH]c1nc(SCCN3CCOCC3)nnc12	ERK AVP inh inconclusive
CCCOC(=O)c1ccc(OCC(O)Cn2c(C)nc3ccccc32)cc1 (configuration not stated)	ERK AVP inh 13µM
Nc1nc(C(=O)O)c(N=Nc2ccccc2)c(=O)[nH]1	Tau filament bind 5µM
O=C(O)c1ccc(F)c(S(=O)(=O)Nc2cccc(F)c2)c1	none (no result: ERK AVP inh, Tau filament bind)
CN(C)c1ccc(NC(=O)CN2CCC(C(=O)c3ccc(F)cc3)CC2)cc1	Tau filament bind 16µM
CCSC1=N/C(=C\c2ccc(C(=O)O)cc2)C(=O)S1	none
CCCn1c(C)nc2c(NCCCN(C)C)nc(C)nc21	none
O=C1c2ccccc2C(O)(O)[C@@]1(O)[C@]1(O)C(=O)c2ccccc2C1(O)O	none
CN=CC1=C(O)c2ccccc2C1=O	ERK AVP inh inconclusive
CN1C(=O)CSc2ccc(NC(=O)N3CCOCC3)cc21	ERK AVP inh inconclusive, Tau filament bind inconclusive, ALOX15 inhib inconclusive
CN1CCN(c2ncc3nc(-c4ccc(Cl)cc4)c(=O)n(CCC#N)c3n2)CC1	Tau filament bind 3.2µM, Caspase-7 inhib inconclusive (no result: Casp1 inh)
O=C(c1ccco1)N1CCC2(CC1)CN(c1ccccc1)C2	Tau filament bind inconclusive
Oc1ccc(Br)cc1/C=N/n1cnc2ccccc21	ERK AVP inh 15.8µM, Casp1 inh inconclusive, Caspase-7 inhib inconclusive
NCCSCCc1ccccc1	none
Cn1c(N)c(C(=O)NCc2ccccc2)sc1=S	ALOX15 inhib 13µM
Cc1nn(-c2ccc(S(=O)(=O)O)cc2)c(O)c1N=Nc1ccc(-c2ccc(N=Nc3ccc4c(S(=O)(=O)O)cc(S(=O)(=O)O)c(N)c4c3O)c(O)c2)cc1O.[Cu].[Cu]	ALOX15 inhib 3.98µM
O=C(Nc1nc(-c2ccccc2)ns1)c1cccs1	none
Cc1ccc2cccc(S(=O)(=O)Nc3ccc4c(c3)OCO4)c2n1	Tau filament bind 7.94µM
O=C(NCCN1CCCCC1)c1ccc(Cc2nc3ccccc3[nH]2)cc1	none (no result: ERK AVP inh, Tau filament bind)
COCCn1cnc2c(c1=O)c1nc3ccccc3nc1n2/N=C/c1cccc(OC)c1OC	none
Cc1ccc2c(c1)c1c3n2CCN=C3CCC1	Tau filament bind 13µM, Caspase-7 inhib inconclusive (no result: Casp1 inh)
COc1ccc(O)c(C(=O)CC(=O)c2ccc(F)cc2)c1	ALOX15 inhib inconclusive
COC(=O)C1=C(C)N(Cc2ccccc2)[C@]23O[C@](C(=O)OC)(C(=O)N2C1c1ccccc1)C1CCOC(=O)C13 (some centres not stated)	none (no result: Tau filament bind)
COc1ccc(NC2CS(=O)(=O)CC2NCc2ccco2)cc1 (configuration not stated)	ERK AVP inh inconclusive, ALOX15 inhib 16µM
Cc1ccc(Cl)cc1N1CCN(C(=O)c2cn(C)c(=O)c3c2c2ccccc2n3C)CC1	none
Cc1ccc(/C=C/C2=Cc3c(sc(NC(=O)CSc4n[nH]c(N)n4)c3C#N)C(C)(C)C2)o1	Casp1 inh inconclusive, Caspase-7 inhib inconclusive, ALOX15 inhib 13µM
CO/N=C(\C(=O)NC1C(=O)N2C(C(=O)OCOC(=O)C(C)(C)C)=C(/C=C\c3scnc3C)CSC12)c1csc(N)n1 (configuration not stated)	none (no result: Tau filament bind)
CC(C)CNC(=O)O	none
CC(=O)OC[C@@H]1O[C@@H](O/N=C2/C[C@@H](O)[C@@H](O)[C@@H]3[C@@H]4C(=O)N(C(C)(C)C)C(=O)[C@H]4CC[C@H]23)[C@H](OC(C)=O)[C@H](OC(C)=O)[C@@H]1OC(C)=O	none (no result: Tau filament bind)
CC(=O)N1CCN(c2ccc(NC(=O)c3ccc4c(c3)OCCO4)cc2)CC1	none
COc1ccc(-c2noc(CSc3nnc(-c4ccncc4)n3-c3ccc(F)cc3)n2)cc1OC	ERK AVP inh 25µM
ON=C1CCCCC1	Casp1 inh inconclusive
O=C(Nc1cccc(F)c1)N1CC=C(n2c(=O)[nH]c3ccccc32)CC1	ERK AVP inh 20µM
CC(C)c1ccc(Cn2ccc3c4c(N)nc(NC5CC5)nc4ccc32)cc1	ALOX15 inhib 7.9µM
CCN(C(=O)CN1CCCc2ccccc21)c1c(N)n(Cc2ccccc2)c(=O)[nH]c1=O	none
COc1ccccc1NC(=O)c1cc(Cl)ccc1NC(=O)c1ccco1	none
Oc1ccc(-c2nc3ncccn3c2Nc2ccc3c(c2)OCO3)cc1	ERK AVP inh inconclusive, ALOX15 inhib 10µM
CO[C@@]12C[C@@H](COC(=O)c3cncc(Br)c3)CN(C)[C@H]1Cc1cn(C)c3cccc2c13	ERK AVP inh inconclusive, Tau filament bind inconclusive
O=C(O)CSc1cc(-c2ccccc2)nc2ccccc12	none
COc1ccccc1-c1cc(-n2ccnc2)ncn1	none
O=C(Nc1ccccc1C(F)(F)F)N1CCN(c2ccc3nnc(-c4ccc(F)cc4)n3n2)CC1	none (no result: ERK AVP inh, Tau filament bind)
S=c1nc(-c2ccccc2)n(Cc2ccco2)c2c1CCCC2	none (no result: ERK AVP inh, Tau filament bind)
COc1ccc(Nc2ncccc2C(=O)Nc2ccccc2)cc1	ERK AVP inh inconclusive, Tau filament bind 20µM
N#CC1=C(N)C(C#N)(C#N)C(c2cccnc2)C2CCCC=C12 (configuration not stated)	ERK AVP inh inconclusive, Caspase-7 inhib inconclusive, ALOX15 inhib 25µM (no result: Casp1 inh)
Cc1cc(C)nc(Nc2ccc(N3CCOCC3)cc2)n1	ERK AVP inh inconclusive, Tau filament bind inconclusive
COCCn1c(=N)c(C(=O)NCCc2ccccc2)cc2c(=O)n3cccc(C)c3nc21	Tau filament bind 3.2µM, Caspase-7 inhib inconclusive (no result: Casp1 inh)
CC(=O)c1c(COC(=O)c2cccnc2)nc2ccccc2[n+]1[O-]	Tau filament bind 20µM
CCN(CC)CCCC(C)n1c(-c2ccccc2)nc2c(NCCO)nc(C)nc21 (configuration not stated)	none
c1ccc(-c2nc3nc4ccccc4nc3n2Cc2ccco2)cc1	Tau filament bind 13µM
CC(=O)OC1CC[C@]2(C)C(CC(OC(C)=O)[C@@]3(C)C4=CC(=O)OC(c5ccoc5)[C@]4(C)CCC23)C1(C)C (some centres not stated)	none (no result: Tau filament bind)
CCOc1cccc(C(=O)Nc2ccc(N(CC)CC)cc2)c1	ERK AVP inh inconclusive, Tau filament bind 3.2µM
COc1ccc(Cl)cc1NC(=O)C1CCCN(S(=O)(=O)c2cccc3nonc23)C1 (configuration not stated)	Tau filament bind 25µM
COc1ccc(C2CC(=O)N3CN(Cc4ccco4)CSC3=C2C#N)cc1 (configuration not stated)	ALOX15 inhib inconclusive
CCOC(=O)c1cnc2c(C(F)(F)F)cccc2c1N1CCOCC1	ERK AVP inh inconclusive, Tau filament bind 16µM
N/N=C1/c2ccccc2N[C@H]1OC(=O)Nc1ccccc1	Tau filament bind 3.2µM
